From the supplement of paper PMC7595190
Unmarked numbers belong to inactive results.

Legend:
Experiment in all cases: CellTox Green cytotoxicity fluorescence relative to DMSO vehicle (fold of vehicle RFU); higher = more cell death (loss of membrane integrity), active = 2 or more
CMK = test system: CMK
Outline: (§1)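 Single compounds from the Selleckchem apoptosis library were applied at final 0.01, 0.1 and 1 µM (0.1% DMSO vehicle) to MV4-11, CMK and Kasumi-1 cells seeded at 4.0 × 10^4 cells per well with CellTox Green reagent. After incubation at 37 °C, 5% CO2, fluorescence was read at 24, 48 and 72 h. Cytotoxicity, meaning loss of membrane integrity, is shown as fold of the DMSO vehicle signal.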

Kasumi-1 = test system: Kasumi-1
Outline: as §1

MV4-11 = test system: MV4-11
Outline: as §1

Row | SMILES | CellTox Green cytotoxicity fluorescence (CMK; 0.01 µM, 24 h) | CellTox Green cytotoxicity fluorescence (CMK; 0.01 µM, 48 h) | CellTox Green cytotoxicity fluorescence (CMK; 0.01 µM, 72 h) | CellTox Green cytotoxicity fluorescence (CMK; 0.1 µM, 24 h) | CellTox Green cytotoxicity fluorescence (CMK; 0.1 µM, 48 h) | CellTox Green cytotoxicity fluorescence (CMK; 0.1 µM, 72 h) | CellTox Green cytotoxicity fluorescence (CMK; 1 µM, 24 h) | CellTox Green cytotoxicity fluorescence (CMK; 1 µM, 48 h) | CellTox Green cytotoxicity fluorescence (CMK; 1 µM, 72 h) | CellTox Green cytotoxicity fluorescence (Kasumi-1; 0.01 µM, 24 h) | CellTox Green cytotoxicity fluorescence (Kasumi-1; 0.01 µM, 48 h) | CellTox Green cytotoxicity fluorescence (Kasumi-1; 0.01 µM, 72 h) | CellTox Green cytotoxicity fluorescence (Kasumi-1; 1 µM, 24 h) | CellTox Green cytotoxicity fluorescence (Kasumi-1; 1 µM, 48 h) | CellTox Green cytotoxicity fluorescence (Kasumi-1; 1 µM, 72 h) | CellTox Green cytotoxicity fluorescence (MV4-11; 0.01 µM, 24 h) | CellTox Green cytotoxicity fluorescence (MV4-11; 0.01 µM, 48 h) | CellTox Green cytotoxicity fluorescence (MV4-11; 0.01 µM, 72 h) | CellTox Green cytotoxicity fluorescence (MV4-11; 0.1 µM, 24 h) | CellTox Green cytotoxicity fluorescence (MV4-11; 0.1 µM, 48 h) | CellTox Green cytotoxicity fluorescence (MV4-11; 0.1 µM, 72 h) | CellTox Green cytotoxicity fluorescence (MV4-11; 1 µM, 24 h) | CellTox Green cytotoxicity fluorescence (MV4-11; 1 µM, 48 h) | CellTox Green cytotoxicity fluorescence (MV4-11; 1 µM, 72 h) | CellTox Green cytotoxicity fluorescence (Kasumi-1; 0.1 µM, 24 h) | CellTox Green cytotoxicity fluorescence (Kasumi-1; 0.1 µM, 48 h) | CellTox Green cytotoxicity fluorescence (Kasumi-1; 0.1 µM, 72 h)
1 | Cc1c(C(=O)Nc2ccc(Oc3ccnc4[nH]cc(-c5ccccc5)c34)c(F)c2)c(=O)n(-c2ccc(F)cc2)n1C | 1.01 | 1.02 | 1.1 | 0.997 | 1.02 | 1.01 | 0.945 | 0.956 | 1.02 | 1.01 | 1.02 | 0.998 | 0.84 | 0.814 | 0.805 | 1.01 | 1.03 | 1.06 | 1.05 | 1.23 | 1.41 | 1.03 | 1.24 | 1.49 | – | – | –
2 | CC1(C)CC[C@]2(NC(=O)C(C)(F)F)CC[C@]3(C)[C@H](C(=O)C=C4[C@@]5(C)C=C(C#N)C(=O)C(C)(C)[C@@H]5CC[C@]43C)[C@@H]2C1 [Omaveloxolone] | 0.972 | 0.97 | 1 | 0.98 | 0.952 | 0.762 | 2.13 (active) | 2.33 (active) | 1.56 | 0.94 | 0.95 | 0.898 | 1.11 | 1.34 | 1.34 | 0.94 | 0.94 | 0.966 | 0.943 | 0.997 | 1.1 | 1.23 | 2.12 (active) | 2.24 (active) | 0.971 | 1 | 0.946
3 | Cc1cccc(CC(=O)N2CCc3c2ccc(-c2cn(C)c4ncnc(N)c24)c3F)n1 | 0.981 | 0.975 | 0.966 | 1 | 0.997 | 1 | 1 | 1.05 | 0.907 | 1.03 | 1.02 | 1.02 | 1.03 | 1.03 | 1.04 | 1.04 | 1.04 | 1.06 | 1.02 | 1.01 | 1.02 | 1.03 | 1.03 | 1.04 | 1.01 | 1.02 | 1.04
4 | CCOC(=O)c1[nH]c2cc(Cl)ccc2c1C(C(=O)NC(C)(C)C)N(C=O)Cc1ccc(Cl)cc1 (stereo not drawn) | 0.996 | 0.985 | 1 | 0.958 | 0.958 | 0.962 | 0.96 | 0.971 | 0.87 | 1.06 | 1.01 | 1 | 0.977 | 0.971 | 0.97 | 0.983 | 0.965 | 0.957 | 0.989 | 0.983 | 0.985 | 0.954 | 0.993 | 1.02 | 0.989 | 0.982 | 1
5 | Nc1cccc2c1CN(C1CCC(=O)NC1=O)C2=O (stereo not drawn) [Lenalidomide] | 0.938 | 0.942 | 0.905 | 0.932 | 0.929 | 0.898 | 0.948 | 0.969 | 0.783 | 0.986 | 0.897 | 0.88 | 0.986 | 1 | 0.982 | 0.939 | 0.942 | 0.935 | 0.943 | 0.929 | 0.915 | 0.952 | 0.958 | 0.944 | 0.951 | 0.933 | 0.915
6 | CN(C)CC[C@H](CSc1ccccc1)Nc1ccc(S(=O)(=O)NC(=O)c2ccc(N3CCN(Cc4ccccc4-c4ccc(Cl)cc4)CC3)cc2)cc1[N+](=O)[O-] | 0.932 | 0.938 | 0.907 | 0.982 | 0.992 | 1.02 | 1.48 | 1.67 | 1.52 | 1.07 | 1.11 | 1.18 | 1.44 | 1.81 | 1.84 | 0.961 | 1.15 | 1.31 | 1.08 | 1.59 | 1.88 | 1.27 | 2.34 (active) | 2.59 (active) | 1.17 | 1.49 | 1.66
7 | N#CC(=Cc1ccc(-c2cc(Cl)ccc2Cl)o1)C(=O)Nc1cccc2ncccc12 | 0.949 | 0.938 | 0.947 | 0.993 | 0.99 | 0.992 | 1 | 1.05 | 1.03 | 1 | 0.958 | 0.958 | 0.939 | 0.916 | 0.917 | 1.01 | 0.987 | 0.982 | 0.998 | 0.992 | 1.01 | 0.969 | 0.985 | 0.984 | 0.998 | 0.979 | 0.979
8 | COCC[n+]1c2c(n(Cc3cnccn3)c1C)C(=O)c1ccccc1C2=O [Sepantronium Bromide] | 0.916 | 0.91 | 0.922 | 0.955 | 1.02 | 0.927 | 1.06 | 1.53 | 1.41 | 1.02 | 1.03 | 1.11 | 1.5 | 2.08 (active) | 2.15 (active) | 0.95 | 0.938 | 0.957 | 1.02 | 1.83 | 2.14 (active) | 1.35 | 2.26 (active) | 2.48 (active) | 1.08 | 1.41 | 1.57
